Experimental data reported in PubChem BioAssay (NCI).
Values joined by “and” are separate entries in the source; they are usually repeats but may differ in a detail not shown here. Equal values may be shown once. This is part of a sample that, as a whole, favours compounds with a hit. Of some 83,000 tested, about 20% had one in any assay.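 Each cell line was grown in a 96-well plate and treated with one concentration of compound for 48 hours. Values below 10 were considered active.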 Active and inactive are the calls of the source.

What follows are compounds tested on MDA-MB-468 breast (assay: NCI-60 one-dose screen, 48 h (100 = growth as untreated, 0 = no growth, -100 = all killed)). Conditions: 10 µM unless noted.
For `C=C1C(=O)O[C@H]2[C@H]1CC/C(COC(=O)c1cc3ccccc3s1)=C\CC[C@@]1(C)O[C@@H]21`, the growth was -48.4% (active). For `Cc1cc(N2CCCC2)nc(NC2CCCC(Nc3ccnc4cc(Cl)ccc34)C2)n1` (stereo not drawn), the growth was -56.1% (active). In the case of `O=[N+]([O-])CC(O)c1ccccc1` (stereo not drawn), the growth is reported as 98.7% (inactive). In the case of `CCCCCCCCCCCCCCCCCC1OCC(COC(=O)O[C@]2(CC)C(=O)OCc3c2cc2n(c3=O)Cc3cc4ccccc4nc3-2)O1` (stereo partly drawn), the growth is reported as 69.9% (inactive). In the case of `CC1(C)OC(=O)C(=Cc2ccc(C#N)cc2)C(=O)O1`, the growth is reported as 91.7% (inactive) and 96.1% (inactive). For `O=C(O/C(=C/c1ccccc1)C(F)(F)F)c1ccccc1`, the growth was 109% (inactive). In the case of `COc1ccc(-n2sc(=O)n(Cc3ccc(COC(=O)C(C)c4ccc(CC(C)C)cc4)cc3)c2=O)cc1` (stereo not drawn), the growth is reported as -46.1% (active). For `Oc1ccc(-c2nc3ccc4[nH]ncc4c3c3c2CCCC3)c2cccnc12`, the growth was -17.1% (active). With `O=[N+]([O-])c1ccc2nc(N/N=C/c3ccc(O)cc3)sc2c1` the growth was 64.2% (inactive). For `O=C(CCCn1c2c(sc3ccccc32)c(=O)n2nnc(-c3ccccc3)c12)NCCc1cnc[nH]1`, the growth was -91% (active). For `N#Cc1c(-c2ccc(Cl)cc2)nc(NCCO)[nH]c1=O`, the growth was 119% (inactive). For `N#Cc1ccc(NC(=O)c2ccc3cccnc3c2O)cc1`, the growth was 1.27% (active). `N#CCCN1CCN(CCC#N)C1=S` was tested, and the growth was 119% (inactive). With `CCN(CC)CCCNc1ccc(Nc2ccc(OC)cc2)cc1` the growth was 78.8% (inactive). For `O=C1CC[C@H](c2ccc(O)c3c2C(=O)[C@@H]2O[C@@H]2C3=O)c2cccc(O)c21`, the growth was -64.8% (active). For `COc1cc(/C=C2\C(=O)N(c3c(Cl)cccc3Cl)c3ccccc32)cc(OC)c1O`, the growth was 57.4% (inactive). In the case of `Cc1cc([N+](=O)[O-])ccc1NC(=O)c1ccc2c(c1)nc(-c1ccccc1)n2C1CCCCC1`, the growth is reported as 100% (inactive). `Cc1ccc(-c2nnc(SCc3ccc(O)c4ncccc34)o2)cc1` was tested, and the growth was 14.4% (inactive). `COc1cc(NC(=O)COc2ccccc2)c(C(N)=O)cc1OC` was tested, and the growth was 17.7% (inactive). With `O=C(CCN1CCOCC1)Nc1cccc(-n2cc(-c3ccncc3)c(-c3ccc(Cl)c(O)c3)n2)c1` the growth was 25.2% (inactive). `C/C(=N\Nc1ccc(Cl)cn1)c1ccc2ccccc2n1` was tested, and the growth was -20.3% (active). With `C/C(=N\Nc1ccc2ccccc2n1)c1ccccn1` the growth was -36.1% (active). In the case of `O=C(NNC(=O)N1c2ccccc2C=Cc2ccccc21)c1ccccc1`, the growth is reported as 98.9% (inactive). In the case of `CC1=C(CC(=O)c2cccc([N+](=O)[O-])c2)C(=O)c2ccccc2C1=O`, the growth is reported as -52.5% (active). For `COc1ccc(C2C(C#N)=C(N)Oc3c2sc2c(F)cccc32)cc1` (stereo not drawn), the growth was 40.6% (inactive). For `Nc1nc(N)c2c(n1)NC(c1sc(Cl)nc1Cl)CC(c1ccc3c(c1)OCO3)=N2` (stereo not drawn), the growth was -13.3% (active). `CC(=O)Nc1nc(C)c(C(=O)NNS(=O)(=O)c2ccccc2)s1` was tested, and the growth was 107% (inactive). `N=c1sc(Cc2cc(Cl)ccc2Cl)cn1CC(=O)c1ccccc1` was tested, and the growth was 61.3% (inactive).
